From PubChem BioAssay AID1851 (National Center for Advancing Translational Sciences (NCATS), 2009) come the findings set out here.

SMILES strings stand for the structures. Screen size: about 16,000 compounds; about 2,600 (16%) were called active. Another 20% or so got no clear call; they are omitted. Only a sample is shown. Values without a mark were called inactive. Calls come from the whole dose curve; as a rule, active = well fitted curve in the direction sought with a large enough effect; inconclusive = small, poorly fitted or top-dose-only effect, or effect the other way; inactive = no such curve, though single readings can be large or run the other way.
% is set by controls: 0 for no effect and ±100 for the full control effect.

Cytochrome P450 2D6 (Homo sapiens), sequence (P10635 whole entry, looked up): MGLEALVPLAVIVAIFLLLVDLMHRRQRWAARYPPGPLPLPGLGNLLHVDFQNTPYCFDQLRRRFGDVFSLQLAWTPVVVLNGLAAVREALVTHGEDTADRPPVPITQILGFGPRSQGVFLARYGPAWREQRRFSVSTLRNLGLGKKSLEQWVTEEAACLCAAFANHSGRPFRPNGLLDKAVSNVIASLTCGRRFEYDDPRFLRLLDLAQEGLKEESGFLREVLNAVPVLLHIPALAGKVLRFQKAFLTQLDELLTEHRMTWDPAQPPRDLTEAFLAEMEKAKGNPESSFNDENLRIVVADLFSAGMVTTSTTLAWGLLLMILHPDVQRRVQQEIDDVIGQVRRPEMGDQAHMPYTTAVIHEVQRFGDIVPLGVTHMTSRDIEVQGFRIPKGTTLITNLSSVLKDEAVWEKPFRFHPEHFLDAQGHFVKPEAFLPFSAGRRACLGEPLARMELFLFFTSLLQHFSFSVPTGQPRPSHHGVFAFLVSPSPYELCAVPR

This assay addresses Cytochrome P450 2D6 (Homo sapiens) (UniProt P10635). In words: Cytochrome panel assay with activity outcomes. The note with it: recombinant CYP, pro-luciferin dealkylation, luminescence, p450-cyp2d6; series mostly up to 57.1 µM. The procedure:
The P450 gene superfamily is involved in the metabolism and clearance of xenobiotics. This assay used various human CYP P450 isozymes to measure the dealkylation of various pro-luciferin substrates to luciferin. The luciferin is then measured by luminescence after the addition of a luciferase detection reagent. Pro-luciferin substrate concentration in the assay was equal to its KM for its CYP P450 isozyme. Inhibitors and some substrates limit the production of luciferin, and decrease measured luminescence.
NCGC Assay Protocol Summary:
1, Reagent, 2 uL, Isozyme and Pro-Luciferin
2, Library compounds, 23 nl, 40 uM to 0.24 nM dilution series
3, Controls, 23 nl, Isozyme specific inhibitor
4, Reagent, 2 uL, NADPH regeneration solution
5, Incubation time, 60 min, Isozyme specific temperature
6, Reagent, 4ul, Detection reagent
7, Incubation time, 20 min, Isozyme specific temperature
8, Detection, 1 sec, ViewLux luminescent read
The luciferase-based P450-GloTM Screening Systems were obtained from Promega (Madison, WI) for CYP 1A2 (V9770), CYP 2C9 (V9790), CYP2 C19 (V9880), CYP 2D6 (V9890), and CYP 3A4 Luciferin-PPXE (V9910) and were adapted for 1,536-well microplates and an automated protocol. The control compounds furafylline for 1A2 (F124), sulfaphenazole for CYP 2C9 (S0758), ketoconazole for CYP 2C19 (K1003), quinidine for 2D6 (Q3625), and ketoconazole for 3A4 (K1003) were purchased from Sigma Aldrich (St. Louis, MO). Recombinant P450 enzymes were obtained from baculovirus constructs expressed in insect cells (BD/Gentest).
Medium-binding white solid Kalypsys plates used. Mixtures kept on ice. 1A2: 10 nM 1A2, 100 uM Luc-ME, 100 mM KPO4; 2C9: 10 nM 2C9, 100 uM Luc-H, 25 mM KPO4; 2C19: 5 nM 2C19, 10 uM Luc-H EGE, 50 mM KPO4; 2D6: 5 nM 2D6, 30 uM Luc-ME EGE, 100 mM KPO4; 3A4: 10 nM, 25 uM Luc-PPXE. All amounts are reflected in their final concentration, working concentration is 2x.
NADPH regeneration solution: 1.3 mM NADP+, 3.3 mM glucose-6-phosphate, 3.3 mM MgCl2, 0.4 U/mL glucose-6-phosphate dehydrogenase for all isozymes, 200 mM KPO4 for 3A4. Mixture prepared at RT but kept on ice during automated run.
RT incubation in auxilliary plate hotel for 1A2, 2D6, and 3A4; 37C for 2C9 and 2C19.
Keywords: P450, CYP1A2, CYP2C19, CYP2C9, CYP2D6, CYP3A4, Luciferase, MLSMR, MLSCN, NIH Roadmap, qHTS, NCGC
For `CC(C)CN1CCC2(CC1)CCN(C(=O)c1cc(C(F)(F)F)cc(C(F)(F)F)c1)CC2`, the AC50 (in general, the concentration giving half of the maximal activity seen) is “inactive”.
Same read-out and setting: the same measure for `CCC1(C)Nc2ccccc2C(=O)N1O` (stereo unspecified): “inactive”; for `O=C1COc2ccc(OCc3ccc(F)cc3)cc21`: “inactive”; for `Cn1c(=O)cc(OCCCC(=O)N2CCN(c3ccccc3)CC2)c2ccccc21`: “inactive”.
Still for that read-out and setting: the same measure for `CN(C)Cc1ccccc1-c1nc(N2CCOCC2)c2ccccc2n1`: 7.94 µM (active).
The same measure, in the same setting: the same measure for `CCOC(=O)c1c(C)[nH]c(C)c1C(=O)COC(=O)c1ccc(S(=O)(=O)N(CC)CC)cc1`: 28.2 µM (active); for `Cc1noc(C)c1-c1ccc2ncnc(N(C)C)c2c1`: “inactive”; for `Cc1cccc(OCCCC(=O)Nc2ccc(N3CCCCC3)cc2)c1`: 0.891 µM (active).
In the case of `O=c1c(-c2cc(F)cc(F)c2)nc2cnc(Oc3ccccc3)nc2n1C1CC1`, the AC50 entry was “inactive”.
On the same count and under the same terms, under `N#CCCn1cc(/C=N/O)c(-c2ccc(Cl)cc2)n1` stands “inactive”; under `COc1ccccc1-c1cc(NCc2ccccc2)ncn1`, 20 µM (active).
For the compound `C[C@@H]1CCCN(CP(=O)(c2ccccc2)c2ccccc2)C1`, the activity, negative = inhibition is 6.3% [at 11.4 µM].
Consider `Cc1ccc(Cn2nc(C)c(NC(=O)c3cc(-c4ccco4)on3)c2C)cc1`, for which the AC50 result is “inactive”.
For `O=C(COc1ccc2ccccc2c1)NNC(=O)Cc1cccc2ccccc12`, the AC50 result was “inactive”.
As for `Cn1c(=O)c2[nH]c(SCCN3CCOCC3)nc2n(C)c1=S`, the activity, negative = inhibition was 0.168% [at 11.4 µM].
For `CNc1nc(NCCOC23CC4CC(CC(C4)C2)C3)nc(OCC(F)(F)F)n1`, the AC50 entry is “inactive”.
On to `CCCc1cc(=O)oc2cc(OCc3nn[nH]n3)ccc12`, for which the AC50 result was “inactive”.
The same measure, in the same setting: the same measure for `COc1cc(C2C(C#N)=C(N)OC3=C2C(=O)CCC3)c([N+](=O)[O-])cc1OC` (stereo unspecified): “inactive”; for `COc1cccc(Cn2c(=O)cnc3cnc(N(C)C)nc32)c1`: “inactive”.
For the compound `CC(C)C(C(=O)O)N1C(=O)/C(=C/C=C/c2ccco2)SC1=S` (stereo unspecified), the AC50 entry was “inactive”.
The same measure, in the same setting: under `CCCCCCCC/C=C\CCCCCCCC(=O)N[C@@H](CO)Cc1ccc(O)cc1` stands 0.126 µM (active); under `CCCCOc1ccc(C(=O)NCc2ccco2)cc1`, “inactive”.
For `Cc1ccc(-c2csc(C(C#N)=C3CCCC3)n2)cc1`, the AC50 entry was “inactive”.
On to `Cn1c(=O)cc(SCC(=O)NCCCN2CCOCC2)c2ccc(Cl)cc21`, for which the AC50 result is “inactive”.
On the same count and under the same terms, under `Cc1ccc(C)c(NC(=O)C2C3CCCC2C3c2ccccc2)c1` (stereo unspecified) stands 2.82 µM (active); under `CCOc1ccc(N(CCC#N)S(=O)(=O)c2ccc(OC)cc2)cc1`, “inactive”; under `CN(C)c1ncc2nc(-c3ccc(F)cc3)c(=O)n(Cc3cccs3)c2n1`, “inactive”.
`Cc1cnc2cc(Cl)ccc2c1SCC(=O)O`: the activity, negative = inhibition is 8.22% [at 11.4 µM].
In the case of `O=C(Nc1ncc(Cc2cccc(Cl)c2)s1)C1=NCCN1`, the AC50 entry is “inactive”.
On to `CC1CCN(c2ccccc2NC(=S)NC(=O)c2cccs2)CC1`, for which the AC50 was 0.2 µM (active).
Still for that read-out and setting: under `O=C(CSc1nnc(CNc2ccccc2)o1)N1CCCc2ccccc21` stands “inactive”; under `CCn1c(C)nc2cc(C(=O)NNS(=O)(=O)c3ccccc3F)ccc21`, “inactive”.
Same read-out and setting: the same measure for `Cc1c(Nc2ncccc2C(=O)O)cccc1C(F)(F)F`: “inactive”; for `Fc1ccc(C(OCCCc2cnc[nH]2)c2ccc(F)cc2)cc1`: 0.631 µM (active).
Take `COc1ccc(N2CCN(C(=O)CSc3nnc4c5cc(C)ccc5n(C)c4n3)CC2)cc1`: the AC50 entry was “inactive”.
Same read-out and setting: the same measure for `CCN(CC)CC#CCC(C)(c1ccccc1)c1ccccc1`: 0.891 µM (active); for `N#Cc1cccc(NC(=O)N2CCCC3(CCN(C(=O)c4cnccn4)CC3)C2)c1`: “inactive”.
On to `O=c1c(-c2cc(F)cc(F)c2)nc2cncnc2n1-c1ccccc1`, for which the AC50 entry is “inactive”.
The same measure, in the same setting: under `CCOC(=O)c1ccccc1OCc1cc(/C=N/n2cnnc2)ccc1OC` stands “inactive”; under `CCS(=O)(=O)Nc1ccc(C2=NN(C(=O)c3ccco3)C(c3ccc(C)cc3)C2)cc1` (stereo unspecified), “inactive”.
`N=C(C[C@@H](O)COc1ccccc1-c1ccccc1)N1CCCCC1`: the AC50 was 31.6 µM (active).
On the same count and under the same terms, under `OC[C@H]1NC[C@@H](O)[C@@H](O)[C@H]1O` stands “inactive”.
Same read-out and setting: under `O=C(Cn1ccc([N+](=O)[O-])n1)NCc1cccs1` stands “inactive”; under `COc1ccc(C(=O)N2CCC3(CC2)CN(C(=O)NC(C)C)C3)cc1`, “inactive”; under `Cc1ccc(NC(=S)NC(=O)c2c(-c3ccccc3Cl)noc2C)cc1`, “inactive”.
As to `COc1ccc(-n2c(=O)c(-c3cccs3)nc3cnc(N4CCNCC4)nc32)cc1`, the AC50 entry was “inactive”.
Turning to `c1cc(NNc2cccc(-c3nn[nH]n3)c2)cc(-c2nn[nH]n2)c1`, the activity, negative = inhibition is 16.4% [at 11.4 µM].
Regarding `CCn1c(O)c(/C=N/N=C2CCCC2)c2ccc(C3=NNC(=O)CC3)cc21`, the AC50 result is “inactive”.
With `O=C(O)c1cc([N+](=O)[O-])ccc1NCCCc1ccccc1`, the AC50 result is “inactive”.
On the same count and under the same terms, under `COCCNc1nc(-c2ccccc2CN(C)C)nc2ccccc12` stands 12.6 µM (active); under `COc1ccc(NC(=O)N2CC3(CCN(C(=O)c4ccco4)CC3)C2)cc1`, “inactive”.
